Screening results: PubChem, several laboratories
PfHsp40 rescue – rescue of PfHsp40-mediated yeast toxicity; 0.68% of 340,000 active; growth rescue, % at 12.5 µM; S. cerevisiae expressing PfHsp40, growth rescue, ATP luminescence; AID 504582; in the data active = growth rescue above about 28%, passing the limit was not always enough; inconclusive = no clear call, values can overlap the other calls;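 also: yeast W303a lacking pdr1 and pdr3 grown in galactose medium; growth measured after three days at 30 °C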
BH1578 lux ind – quorum light induction in luxS cqsA deficient V. cholerae | V. cholerae BH1578 lux reporter, luminescence, 6 h | activation, % at 18.7 µM | 0.16% of 350,000 active | AID 588436; in the data active = activation mostly above about 9.7%, no sharp cut-off; inconclusive = no clear call, values can overlap the other calls; inactive = mostly below about 3.7%
3CLpro inhibitor – SARS-CoV 3CLpro protease inhibition; P0C6X7; recombinant SARS-CoV 3CLpro, quenched FRET peptide cleavage; inhibition, % at 6 µM; 0.14% of 290,000 active; AID 1706; in the data active = inhibition above about 12%
BJeLR lethal – kills HRASV12-expressing BJeLR cells. BJeLR (HRASV12) viability, CellTiter-Glo ATP luminescence, 48 h. inhibition, % (concentration not given with the values). 0.17% of 300,000 active. AID 1554; in the data active = inhibition above about 50%; inconclusive = no clear call, values can overlap the other calls
MazF activator – increases E. coli MazEF RNase cleavage of RNA; FAM/BHQ RNA-DNA oligo cleavage fluorescence, 5 h; activation, % at 20 µM; 0.32% of 350,000 active; AID 504720; in the data active = activation above about 50%
Target sequence (P0AE70 whole entry, looked up): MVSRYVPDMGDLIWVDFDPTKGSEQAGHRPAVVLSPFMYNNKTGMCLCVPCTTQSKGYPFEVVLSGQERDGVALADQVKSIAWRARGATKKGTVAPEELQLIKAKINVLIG
DUSP3 inh – DUSP3 (human) phosphatase inhibition; P51452; recombinant VHR phosphatase, pNPP absorbance; inhibition, % at 13.3 µM; 0.52% of 290,000 active; in the data active = inhibition above about 50%
Target sequence (P51452 whole entry, looked up): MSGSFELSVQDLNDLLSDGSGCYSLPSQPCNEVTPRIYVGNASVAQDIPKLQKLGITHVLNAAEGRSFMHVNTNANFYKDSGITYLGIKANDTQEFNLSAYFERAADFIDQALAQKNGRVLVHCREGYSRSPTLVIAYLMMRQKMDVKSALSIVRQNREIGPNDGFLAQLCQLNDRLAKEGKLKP
* = called active by the depositor; i = inactive; ? = inconclusive; · = not tested or not shown; + = active, no number. Only some compounds are listed: those with a hit (about 1.7% of all), similar ones and a draw of the others.

SMILES	PfHsp40 rescue	BH1578 lux ind	3CLpro inhibitor	BJeLR lethal	MazF activator	DUSP3 inh
O=C(c1cc2cc(Cl)ccc2oc1=O)N1CCCCCCC1	0	i	-2	3	9	18
CCOC(=O)N1C(=O)C2(CCCCC2)N(c2ccccc2Cl)C1=S	284*	0	6	0	0	0
CC(C)(C)OC(=O)C[C@H]1C/C=C\C[C@H](CC(=O)NCCO)C(=O)N2CCC[C@@H]2COC1=O	41*	i	·	·	4	·
CN(C)C(=O)N1CCN(c2nc(-c3ccccc3)cs2)CC1	0	2	1	12	2	53*
CC(=O)NC(c1ccccc1)c1nc(-c2ccc(C)c(C)c2)cs1 (configuration not stated)	·	i	·	·	·	·
CNc1cc(CSC)nc(SCc2ccc(Cl)cc2Cl)n1	308*	-2	-7	19	-6	6
CC(=O)c1cccc(S(=O)(=O)NC2CCSc3ccccc32)c1 (configuration not stated)	2	0	-1	-1	-25	12
Oc1c(Br)cc(Br)cc1CNc1ccc(F)cc1	187*	0	-3	-4	-9	17
COc1ccc(C(=O)Cn2cnc3ccccc3c2=O)cc1	3	0	2	-4	-10	55*
CCN(CC)c1ccc2cc(C(=O)Nc3ccccn3)c(=O)oc2c1	-2	i	2	4	+	-13
CC1(C)CC(=O)C(N=Nc2cc3c(cc2[N+](=O)[O-])OCCO3)=C(O)C1	-1	0	0	2	93*	17
N=C1/C(=C/c2cccn2-c2ccc([N+](=O)[O-])cc2)C(=O)N=C2SC=CN12	-1	0	2	-5	-6	0
Cc1ccc(/C=N/NC(=O)Cc2c(F)cccc2Cl)s1	-2	i	-9	1	-2	53*
O=C(NCc1ccccn1)C(=O)NCC1OCCN1S(=O)(=O)c1ccc([N+](=O)[O-])cc1 (configuration not stated)	107*	0	-4	-4	0	4
Cc1cc(C)n(CC(O)COc2ccccc2[N+](=O)[O-])n1 (configuration not stated)	-1	0	1	0	1	56*
CCOc1ccc(Cl)cc1CNCCCSc1nc(C)cc(C)n1	1	i	4	-12	16	-10
CCN1CCN(C(=S)NCCOC)CC1	0	0	-1	5	-1	14
COc1cccc(/C=C2\SC(=S)N(CCCC(=O)N3CCCCC3)C2=O)c1	3	-2	4	12	-21	4
Nc1ncnc2c1ccn2[C@@H]1O[C@H](CO)[C@@H](O)[C@H]1O	1	0	·	111*	-1	·
O=c1[nH]c2ccccc2nc1/C=C/c1ccc(F)cc1	1	0	-1	7	849*	26
CCOc1ccc(N(CC(=O)NC(C(C)C)C(C)C)S(=O)(=O)c2ccc(OC)c(OC)c2)cc1	0	0	1	5	0	-2
CN(C)S(=O)(=O)c1ccc(C(=O)Oc2coc(CSc3ncccn3)cc2=O)cc1	94*	0	-1	·	-7	0
O/N=C/c1cc(Br)ccc1OCc1ccccc1F	721*	i	-5	4	3	·
O=C(CN1C(=O)COc2ccccc21)NCCCN1CCCC1	1	0	1	10	4	-4
CC(=O)Oc1cccc2c1C(=O)C1CC=CC(OC(C)=O)C1C2=O (configuration not stated)	0	·	·	·	37	·
SMILES	PfHsp40 rescue	BH1578 lux ind	3CLpro inhibitor	BJeLR lethal	MazF activator	DUSP3 inh
Cn1cnc(Sc2ncnc3nc[nH]c23)c1[N+](=O)[O-]	-1	0	3	54*	6	2
COc1cc(/C=C2\SC(=S)N(CC(=O)Nc3ccc(O)cc3)C2=O)cc(OC)c1OC	0	i	5	3	8	56*
COc1cccc2c(C)nc(Nc3nc(CSc4nnc(C)s4)cc(=O)[nH]3)nc12	0	0	-7	3	62*	-1
COc1ccc(C(=O)NCCNC(=O)c2cnccn2)cc1OC	0	-2	-4	0	32	52*
CCCOc1ccc(C(=O)NNC(=S)NC(C)=O)cc1	52*	0	-5	5	3	15
Cc1oc(-c2ccc(Cl)cc2)nc1CS(=O)CC(=O)NCCCN1CC(C)CC(C)C1 (configuration not stated)	-1	-1	1	2	13	15
CS(=O)(=O)N(CCc1ccccc1)CC(=O)N1CCCCCC1	·	2	·	·	3	·
CC(C)c1ccc2c(c1)CCC1C(C)(CN)CCCC21C (configuration not stated)	-1	-1	2	107*	36	34
CCCCCn1c(=O)c(C(=O)NCCc2ccccc2)c(O)c2ccccc21	-2	i	4	-8	-5	16
CC(=O)Nc1ccc(NC(=O)COC(=O)c2ccc([N+](=O)[O-])o2)cc1	0	i	·	·	1	·
N#CC(c1cccc(Cl)c1)c1ccc2c(C(F)(F)F)cc(C(F)(F)F)nc2n1 (configuration not stated)	0	0	1	76*	13	0
COc1ccc(C(=O)NC(=S)NNC(=O)c2ccc(C)cc2)cc1	143*	i	·	2	11	·
O=C1C=C(c2ccccc2)C[C@H](c2cccs2)[C@H]1n1nnc([N+](=O)[O-])n1	0	0	1	62*	6	-6
CC(=O)N1CCN(S(=O)(=O)c2cccc(C(=O)N3CCN(S(=O)(=O)c4c(C)c(C)cc(C)c4C)CC3)c2)CC1	·	0	·	·	9	·
Cc1ccc(-c2nc3sc4c(c3c(=O)n2N)CC(C)(C)OC4)cc1	-1	17*	7	-4	6	2
N#CCCn1c(-c2nonc2NC(=O)c2ccccc2Cl)nc2ccccc21	-1	-1	-2	-14	81*	6
COc1ccc2c(c1)c1nc3ccccc3nc1n2Cc1ccc(OC(C)C)c(OC)c1	-1	i	6	-14	-82	3
CC1CCCC(NC(=O)COC(=O)c2ccc(Br)o2)C1C (configuration not stated)	0	i	·	·	7	·
Cc1ccc(S(=O)(=O)c2c(C)cc(C)nc2Cl)cc1	-1	0	-1	1	4	-1
CCc1ccc(C(=O)/C=C/c2ccc([N+](=O)[O-])o2)cc1	120*	i	-10	59*	-2	25
